Experimental data: PubChem BioAssay (NCATS)
Results filed as inconclusive are left out. A number with no mark means an inactive call. Calls of active or inactive are those of the source. The call rests on the fitted dose curve; in most records, active means well fitted cell-killing curve with a large enough effect; inconclusive means small, poorly fitted or top-dose-only effect, or effect the other way; inactive means no such curve, though single readings can be large or run the other way.

What was measured:
[1] = Quantitative High-Throughput drug screen in 47 multiple myeloma cell lines against the NCATS MIPE library collection: MM1R_ATCC cell viability assay (AID 1918981); further: nearly all actives have a fitted effect of over 35% in size; further: potency means the concentration at half of the fitted maximal effect
Outline: (§1)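 Myeloma cells (500/well) treated with MIPE 4.0 compounds for 48 h at 37 °C, 5% CO2. Viability read as ATP via CellTiter-Glo luminescence after 5 min at RT; DMSO-only wells = 100%, media-only = 0% viability.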

[2] = Quantitative High-Throughput drug screen in 47 multiple myeloma cell lines against the NCATS MIPE library collection: KMS28PE_JCRB cell viability assay (AID 1918983); further: nearly all actives have a fitted effect of over 35% in size; further: potency means the concentration at half of the fitted maximal effect
Outline: as §1

[3] = Quantitative High-Throughput drug screen in 47 multiple myeloma cell lines against the NCATS MIPE library collection: KMS34_JCRB cell viability assay (AID 1918985); further: potency means the concentration at half of the fitted maximal effect; nearly all actives have a fitted effect of over 40% in size
Outline: as §1

[4] = Quantitative High-Throughput drug screen in 47 multiple myeloma cell lines against the NCATS MIPE library collection: OCIMY7_PLB cell viability assay (AID 1918987); conditions: OCI-MY7 myeloma viability, CellTiter-Glo ATP, 48 h; viability (% of DMSO): at 45.8 µM (top of the series); further: nearly all actives have a fitted effect of over 65% in size; further: potency means the concentration at half of the fitted maximal effect
Outline: as §1

[5] = Quantitative High-Throughput drug screen in 47 multiple myeloma cell lines against the NCATS MIPE library collection: OCIMY5_PLB cell viability assay (AID 1918988); further: nearly all actives have a fitted effect of over 65% in size; further: potency means the concentration at half of the fitted maximal effect
Outline: as §1

[6] = Quantitative High-Throughput drug screen in 47 multiple myeloma cell lines against the NCATS MIPE library collection: OPM1_PLB cell viability assay (AID 1918989); further: nearly all actives have a fitted effect of over 40% in size; further: potency means the concentration at half of the fitted maximal effect
Outline: as §1

[7] = Quantitative High-Throughput drug screen in 47 multiple myeloma cell lines against the NCATS MIPE library collection: SKMM1_PLB cell viability assay (AID 1919863); conditions: SKMM1 myeloma viability, CellTiter-Glo ATP, 48 h; viability: active compounds read low; further: potency means the concentration at half of the fitted maximal effect; nearly all actives have a fitted effect of over 35% in size
Outline: as §1

[8] = Quantitative High-Throughput drug screen in 47 multiple myeloma cell lines against the NCATS MIPE library collection: VP6_DJ cell viability assay (AID 1919867); further: nearly all actives have a fitted effect of over 40% in size; further: potency means the concentration at half of the fitted maximal effect
Outline: as §1

[9] = Quantitative High-Throughput drug screen in 47 multiple myeloma cell lines against the NCATS MIPE library collection: UTMC2_PLB cell viability assay (AID 1919868); conditions: CellTiter-Glo ATP luminescence, 48 h; viability (% of DMSO control): at 45.8 µM (top of the series); further: potency means the concentration at half of the fitted maximal effect; nearly all actives have a fitted effect of over 55% in size
Outline: as §1

[10] = Quantitative High-Throughput drug screen in 47 multiple myeloma cell lines against the NCATS MIPE library collection: PE2_PLB cell viability assay (AID 1919869); further: nearly all actives have a fitted effect of over 35% in size; further: potency means the concentration at half of the fitted maximal effect
Outline: as §1

[11] = Quantitative High-Throughput drug screen in 47 multiple myeloma cell lines against the NCATS MIPE library collection: RPMI8226_ATCC cell viability assay (AID 1919871); further: nearly all actives have a fitted effect of over 30% in size; further: potency means the concentration at half of the fitted maximal effect
Outline: as §1

[12] = Quantitative High-Throughput drug screen in 47 multiple myeloma cell lines against the NCATS MIPE library collection: OPM2_DSMZ cell viability assay (AID 1919872); further: nearly all actives have a fitted effect of over 30% in size; further: potency means the concentration at half of the fitted maximal effect
Outline: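 qHTS of the MIPE 4.0 collection: 500 myeloma cells/well, 48 h drug exposure at 37C in 5% CO2, then CellTiter-Glo for 5 min at room temperature before luminescence reading.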

[13] = Quantitative High-Throughput drug screen in 47 multiple myeloma cell lines against the NCATS MIPE library collection: KMS11_JCRBsus cell viability assay (AID 1919873); further: potency means the concentration at half of the fitted maximal effect; nearly all actives have a fitted effect of over 50% in size
Outline: as §1

[14] = Quantitative High-Throughput drug screen in 47 multiple myeloma cell lines against the NCATS MIPE library collection: KMS28BM_JCRB cell viability assay (AID 1919874); further: nearly all actives have a fitted effect of over 35% in size; further: potency means the concentration at half of the fitted maximal effect
Outline: as §1

[15] = Quantitative High-Throughput drug screen in 47 multiple myeloma cell lines against the NCATS MIPE library collection: U266_ATCC cell viability assay (AID 1919864); further: nearly all actives have a fitted effect of over 35% in size; further: potency means the concentration at half of the fitted maximal effect
Outline: as §1

[16] = Quantitative High-Throughput drug screen in 47 multiple myeloma cell lines against the NCATS MIPE library collection: XG6_PLB cell viability assay (AID 1919865); further: potency means the concentration at half of the fitted maximal effect; nearly all actives have a fitted effect of over 40% in size
Outline: as §1

[17] = Quantitative High-Throughput drug screen in 47 multiple myeloma cell lines against the NCATS MIPE library collection: XG1_PLB cell viability assay (AID 1919866); further: nearly all actives have a fitted effect of over 35% in size
Outline: as §1

[18] = Quantitative High-Throughput drug screen in 47 multiple myeloma cell lines against the NCATS MIPE library collection: PCM6_Riken cell viability assay (AID 1919870); further: nearly all actives have a fitted effect of over 30% in size; further: potency means the concentration at half of the fitted maximal effect
Outline: as §1

| SMILES | Potency [1] | Potency [2] | Potency [3] | Potency [4] | Potency [5] | Potency [6] | Potency [7] | Potency [8] | Potency [9] | Potency [10] | Potency [11] | Potency [12] | Potency [13] | Potency [14] | Potency [15] | Potency [16] | Potency [17] | Potency [18] |
| --- | --- | --- | --- | --- | --- | --- | --- | --- | --- | --- | --- | --- | --- | --- | --- | --- | --- | --- |
| CN(C)CCN(C)C(=O)c1ccc(NC(=O)Nc2ccc(-c3nc(N4CCOCC4)c4ccn(CC(F)(F)F)c4n3)cc2)cc1 | 0.105 µM (active) | 0.0469 µM (active) | 0.372 µM (active) | 3.32 µM (active) | 418 nM (active) | 0.0093 µM (active) | 209 nM (active) | 46.9 nM (active) | 7.4 nM (active) | 0.0074 µM (active) | 0.0833 µM (active) | 0.187 µM (active) | 37.2 nM (active) | 14.8 nM (active) | – | – | – | – |
| CN(C)S(=O)(=O)c1ccc2c(c1)C(=Cc1cc3c([nH]1)CCCC3)C(=O)N2 | 2.96 µM (active) | 20.9 µM (active) | 5.9 µM (active) | 3.32 µM (active) | 2090 nM (active) | – | – | 2640 nM (active) | 3320 nM (active) | 3.72 µM (active) | – | – | – | – | – | – | – | – |
| Cc1ccc(C2=Nc3ccc(Cl)cc3OC2)cc1 | inactive | inactive | 6.62 µM (active) | 1.32 µM (active) | – | – | – | – | – | inactive | 1.87 µM (active) | inactive | – | inactive | 9.35 µM (active) | 7.43 µM (active) | inactive | 7.43 µM (active) |
| COc1c(C)c2c(c(O)c1CC=C(C)CCC(=O)OCCN1CCOCC1)C(=O)OC2 | 11.8 µM (active) | 4.69 µM (active) | 5.9 µM (active) | 3.72 µM (active) | 5260 nM (active) | 8.33 µM (active) | 4180 nM (active) | – | – | 4.18 µM (active) | 4.18 µM (active) | 13.2 µM (active) | – | 3320 nM (active) | 8.33 µM (active) | – | – | – |
| NS(=O)(=O)c1cc(Cl)c(Cl)c(S(N)(=O)=O)c1 | inactive | inactive | – | inactive | inactive | inactive | – | inactive | – | inactive | inactive | inactive | – | inactive | inactive | – | inactive | inactive |
| CSc1cccc(Nc2ncc3cc(-c4c(Cl)cccc4Cl)c(=O)n(C)c3n2)c1 | 2.35 µM (active) | 2.35 µM (active) | 1.48 µM (active) | 0.0935 µM (active) | 296 nM (active) | – | – | 118 nM (active) | 16.6 nM (active) | – | 2.35 µM (active) | 1.32 µM (active) | 187 nM (active) | – | – | – | – | 0.187 µM (active) |
